# Results reported in the supplement of paper PMC8728848.
# The full list was thinned out, with the strongest signals kept by preference.
# B1: HPL (Tachypleus tridentatus) (protein)
# chain: MEDDCTCVTDRSLEGKLMKHPSTPAVYQILDGCRRLVPNPPTYNNIYKNWECIQSNILEKLLCKCDSLSNGAELIKGSGDTVYLLSNGVKRPIADPETFNGFCFDWNKIKTYSDIVINSLSTGPIIIIKHHHHHH
# Experiments:
# Experiment in all cases: glycan array binding signal (z-score within array); higher = stronger binding
# Conditions in all cases: glycan notation: IUPAC condensed, linker removed
# Fuc(a1-2)Gal = molecular target: Fuc(a1-2)Gal
# Summary of the method: (§1)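 The binding signal is a Z-score computed within each array. Data were drawn from 3228 arrays in the Consortium for Functional Glycomics database, restricted to those with a known protein sequence. Scores were averaged over arrays of the same protein sequence at different concentrations or buffers, and over linkers, and negative values can be taken as non-binding.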
# [1] = molecular target: Fuc(a1-2)Gal(b1-3)GlcNAc(b1-2)Man(a1-3)[Fuc(a1-2)Gal(b1-3)GlcNAc(b1-2)Man(a1-6)]Man(b1-4)GlcNAc(b1-4)GlcNAc
# Summary of the method: as §1
# [2] = molecular target: Fuc(a1-2)Gal(b1-3)GlcNAc(b1-3)[Neu5Ac(a2-6)Gal(b1-4)GlcNAc(b1-6)]Gal(b1-4)Glc
# Summary of the method: as §1
# [3] = molecular target: Fuc(a1-2)Gal(b1-4)GlcNAc(b1-2)Man(a1-3)[Fuc(a1-2)Gal(b1-4)GlcNAc(b1-2)Man(a1-6)]Man(b1-4)GlcNAc(b1-4)[Fuc(a1-6)]GlcNAc
# Summary of the method: as §1
# [4] = molecular target: Fuc(a1-2)Gal(b1-4)[Fuc(a1-3)]GlcNAc(b1-2)[Fuc(a1-2)Gal(b1-4)[Fuc(a1-3)]GlcNAc(b1-4)]Man(a1-3)[Fuc(a1-2)Gal(b1-4)[Fuc(a1-3)]GlcNAc(b1-2)Man(a1-6)]Man(b1-4)GlcNAc(b1-4)GlcNAc
# Summary of the method: as §1
# [5] = molecular target: Fuc(a1-2)Gal6S(b1-3)GlcNAc
# Summary of the method: as §1
# [6] = molecular target: Fuc(a1-2)[Gal(a1-3)]Gal(b1-3)GlcNAc(b1-2)Man(a1-3)[Fuc(a1-2)[Gal(a1-3)]Gal(b1-3)GlcNAc(b1-2)Man(a1-6)]Man(b1-4)GlcNAc(b1-4)GlcNAc
# Summary of the method: as §1
# [7] = molecular target: Gal(a1-3)Gal(b1-3)GlcNAc(b1-2)Man(a1-3)[Gal(a1-3)Gal(b1-3)GlcNAc(b1-2)Man(a1-6)]Man(b1-4)GlcNAc(b1-4)GlcNAc
# Summary of the method: as §1
# [8] = molecular target: Gal(a1-3)Gal(b1-3)[Fuc(a1-4)]GlcNAc(b1-2)Man(a1-3)[Gal(a1-3)Gal(b1-3)[Fuc(a1-4)]GlcNAc(b1-2)Man(a1-6)]Man(b1-4)GlcNAc(b1-4)GlcNAc
# Summary of the method: as §1
# Gal(a1-3)Gal(b1-4)Glc = molecular target: Gal(a1-3)Gal(b1-4)Glc
# Summary of the method: as §1
# Gal(a1-6)Glc = molecular target: Gal(a1-6)Glc
# Summary of the method: as §1
# Gal(b1-3)GlcNAc = molecular target: Gal(b1-3)GlcNAc
# Summary of the method: as §1
# [9] = molecular target: Gal(b1-3)GlcNAc(b1-3)Gal(b1-4)[Fuc(a1-3)]GlcNAc
# Summary of the method: as §1
# [10] = molecular target: Gal(b1-3)GlcNAc(b1-3)GalNAc
# Summary of the method: as §1
# [11] = molecular target: Gal(b1-3)[Fuc(a1-4)]GlcNAc(b1-2)Man
# Summary of the method: as §1
# [12] = molecular target: Gal(b1-3)[Fuc(a1-4)]GlcNAc(b1-3)Gal(b1-3)[Fuc(a1-4)]GlcNAc
# Summary of the method: as §1
# [13] = molecular target: Gal(b1-4)GlcNAc(a1-6)Gal(b1-4)GlcNAc
# Summary of the method: as §1
# [14] = molecular target: Gal(b1-4)GlcNAc(b1-2)Man(a1-3)[GlcNAc(b1-2)Man(a1-6)]Man(b1-4)GlcNAc(b1-4)GlcNAc
# Summary of the method: as §1
# [15] = molecular target: Gal(b1-4)GlcNAc(b1-2)[Gal(b1-4)GlcNAc(b1-4)]Man(a1-3)[GlcNAc(b1-4)][Gal(b1-4)GlcNAc(b1-2)Man(a1-6)]Man(b1-4)GlcNAc(b1-4)GlcNAc
# Summary of the method: as §1
# [16] = molecular target: Gal(b1-4)GlcNAc(b1-3)Gal(b1-4)GlcNAc(b1-2)[Gal(b1-4)GlcNAc(b1-3)Gal(b1-4)GlcNAc(b1-6)]Man(a1-6)[Gal(b1-4)GlcNAc(b1-3)Gal(b1-4)GlcNAc(b1-2)Man(a1-3)]Man(b1-4)GlcNAc(b1-4)GlcNAc
# Summary of the method: as §1
# [17] = molecular target: Gal(b1-4)GlcNAc(b1-3)Gal(b1-4)GlcNAc(b1-3)Gal(b1-4)GlcNAc(b1-3)Gal(b1-4)GlcNAc(b1-3)Gal(b1-4)GlcNAc(b1-3)Gal(b1-4)GlcNAc(b1-2)Man(a1-3)[Gal(b1-4)GlcNAc(b1-3)Gal(b1-4)GlcNAc(b1-3)Gal(b1-4)GlcNAc(b1-3)Gal(b1-4)GlcNAc(b1-3)Gal(b1-4)GlcNAc(b1-3)Gal(b1-4)GlcNAc(b1-2)Man(a1-6)]Man(b1-4)GlcNAc(b1-4)GlcNAc
# Summary of the method: as §1
# Gal6S(b1-4)GlcNAc = molecular target: Gal6S(b1-4)GlcNAc
# Summary of the method: as §1
# [18] = molecular target: GalNAc(b1-3)Gal(a1-6)Gal(b1-4)Glc
# Summary of the method: as §1
# [19] = molecular target: GalNAc(b1-4)GlcNAc(b1-2)Man
# Summary of the method: as §1
# [20] = molecular target: GlcNAc(a1-3)Gal(b1-4)GlcNAc
# Summary of the method: as §1
# [21] = molecular target: GlcNAc(a1-6)Gal(b1-4)GlcNAc
# Summary of the method: as §1
# [22] = molecular target: GlcNAc(b1-3)Gal(b1-4)GlcNAc(b1-2)Man(a1-3)[GlcNAc(b1-3)Gal(b1-4)GlcNAc(b1-2)Man(a1-6)]Man(b1-4)GlcNAc(b1-4)[Fuc(a1-6)]GlcNAc
# Summary of the method: as §1
# [23] = molecular target: GlcNAc(b1-3)Gal(b1-4)GlcNAc(b1-2)[GlcNAc(b1-3)Gal(b1-4)GlcNAc(b1-6)]Man(a1-6)[GlcNAc(b1-3)Gal(b1-4)GlcNAc(b1-2)Man(a1-3)]Man(b1-4)GlcNAc(b1-4)GlcNAc
# Summary of the method: as §1
# [24] = molecular target: GlcNAc(b1-3)Gal(b1-4)GlcNAc(b1-3)Gal(b1-4)GlcNAc(b1-3)GalNAc
# Summary of the method: as §1
# GlcNAc(b1-3)Man = molecular target: GlcNAc(b1-3)Man
# Summary of the method: as §1
# Kdn(a2-3)Gal(b1-4)GlcNAc = molecular target: Kdn(a2-3)Gal(b1-4)GlcNAc
# Summary of the method: as §1
# Kdn(a2-6)Gal(b1-4)GlcNAc = molecular target: Kdn(a2-6)Gal(b1-4)GlcNAc
# Summary of the method: as §1
# [25] = molecular target: Neu5Ac(a2-3)Gal(b1-3)GalNAc
# Summary of the method: as §1
# [26] = molecular target: Neu5Ac(a2-3)Gal(b1-3)GlcNAc(b1-2)Man(a1-3)[Neu5Ac(a2-3)Gal(b1-3)GlcNAc(b1-2)Man(a1-6)]Man(b1-4)GlcNAc(b1-4)GlcNAc
# Summary of the method: as §1
# [27] = molecular target: Neu5Ac(a2-3)Gal(b1-4)GlcNAc(b1-3)Gal(b1-4)GlcNAc(b1-3)Gal(b1-4)GlcNAc(b1-2)Man(a1-3)[Neu5Ac(a2-3)Gal(b1-4)GlcNAc(b1-3)Gal(b1-4)GlcNAc(b1-3)Gal(b1-4)GlcNAc(b1-2)Man(a1-6)]GalNAc
# Summary of the method: as §1
# [28] = molecular target: Neu5Ac(a2-3)Gal(b1-4)GlcNAc(b1-3)[Neu5Ac(a2-3)Gal(b1-4)GlcNAc(b1-6)]GalNAc
# Summary of the method: as §1
# [29] = molecular target: Neu5Ac(a2-6)Gal(b1-4)GlcNAc(b1-3)Gal(b1-4)GlcNAc(b1-6)[Gal(b1-3)]GalNAc
# Summary of the method: as §1
# [30] = molecular target: Neu5Ac(a2-6)Gal(b1-4)GlcNAc(b1-3)[Neu5Ac(a2-6)Gal(b1-4)GlcNAc(b1-6)]GalNAc
# Summary of the method: as §1
# [31] = molecular target: Neu5Ac9Ac(a2-3)Gal(b1-4)GlcNAc
# Summary of the method: as §1
# [32] = molecular target: Neu5Gc(a2-3)Gal(b1-3)GlcNAc
# Summary of the method: as §1
binder,measurement,setting,value
B1,glycan array binding signal (z-score),Fuc(a1-2)Gal,-0.153
same,glycan array binding signal (z-score),[1],4.15
same,glycan array binding signal (z-score),[2],-0.343
same,glycan array binding signal (z-score),[3],3.19
same,glycan array binding signal (z-score),[4],2.19
same,glycan array binding signal (z-score),[5],0.027
same,glycan array binding signal (z-score),[6],-0.163
same,glycan array binding signal (z-score),[7],3.2
same,glycan array binding signal (z-score),[8],2.31
same,glycan array binding signal (z-score),Gal(a1-3)Gal(b1-4)Glc,0.05
same,glycan array binding signal (z-score),Gal(a1-6)Glc,1.55
same,glycan array binding signal (z-score),Gal(b1-3)GlcNAc,-0.177
same,glycan array binding signal (z-score),[9],-0.309
same,glycan array binding signal (z-score),[10],-0.36
same,glycan array binding signal (z-score),[11],1.71
same,glycan array binding signal (z-score),[12],-0.131
same,glycan array binding signal (z-score),[13],-0.342
same,glycan array binding signal (z-score),[14],-0.178
same,glycan array binding signal (z-score),[15],5.11
same,glycan array binding signal (z-score),[16],2.19
same,glycan array binding signal (z-score),[17],-0.206
same,glycan array binding signal (z-score),Gal6S(b1-4)GlcNAc,-0.335
same,glycan array binding signal (z-score),[18],-0.402
same,glycan array binding signal (z-score),[19],-0.379
same,glycan array binding signal (z-score),[20],-0.255
same,glycan array binding signal (z-score),[21],-0.429
same,glycan array binding signal (z-score),[22],0.104
same,glycan array binding signal (z-score),[23],0.395
same,glycan array binding signal (z-score),[24],-0.251
same,glycan array binding signal (z-score),GlcNAc(b1-3)Man,0.24
same,glycan array binding signal (z-score),Kdn(a2-3)Gal(b1-4)GlcNAc,-0.185
same,glycan array binding signal (z-score),Kdn(a2-6)Gal(b1-4)GlcNAc,-0.279
same,glycan array binding signal (z-score),[25],-0.291
same,glycan array binding signal (z-score),[26],2.02
same,glycan array binding signal (z-score),[27],1.54
same,glycan array binding signal (z-score),[28],-0.093
same,glycan array binding signal (z-score),[29],-0.132
same,glycan array binding signal (z-score),[30],0.127
same,glycan array binding signal (z-score),[31],-0.231
same,glycan array binding signal (z-score),[32],-0.215
